Experimental data from PubChem BioAssay (NCATS).
Inconclusive results are not listed. The source made the active and inactive calls. Unless noted, how the calls were made is not given here.

How the values were obtained:
[1] = qHTS profiling of the MIPE4 collection as inhibitors of Plasmodium falciparum (3D7) proliferation (AID 743344);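 further: scaled between DMSO vehicle wells and 0.29 µM artemisinin as full inhibition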; conditions: P. falciparum 3D7 in erythrocytes, SYBR Green DNA fluorescence, 72 h; at 28.5 µM unless noted
Method in brief: (§1)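 Erythrocytes infected with P. falciparum (0.3% parasitemia, 2.5% hematocrit) incubated with compounds 72 h at 37 C, 5% CO2. Lysis with saponin/Triton buffer containing SYBR Green I, overnight at room temperature in the dark; DNA fluorescence (485/535 nm) normalised to 0.29 uM artemisinin and DMSO.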

[2] = qHTS profiling of the MIPE4 collection as inhibitors of Plasmodium falciparum (DD2) proliferation (AID 743345); conditions: P. falciparum Dd2 in erythrocytes, SYBR Green DNA, 72 h; at 28.5 µM unless noted
Method in brief: as §1

[3] = qHTS profiling of the MIPE4 collection as inhibitors of Plasmodium falciparum (DD2) proliferation (Rep 2) (AID 743346); conditions: P. falciparum Dd2 in erythrocytes, SYBR Green DNA, 72 h; at 28.5 µM unless noted
Method in brief: as §1

[4] = qHTS profiling of the MIPE4 collection as inhibitors of Plasmodium falciparum (HB3) proliferation (AID 743347);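 further: plate controls were DMSO vehicle wells for no effect and artemisinin wells for full effect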; conditions: P. falciparum HB3 in erythrocytes, SYBR Green DNA, 72 h; at 28.5 µM unless noted
Method in brief: as §1

[5] = High-throughput drug toxicity screening in the BPDCN cell line Gen2.2 (AID 1224824); conditions: Gen2.2 BPDCN cells; at 45.8 µM (top of the series) unless noted;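 further: cells exposed to compounds for 48 h before reading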
Method in brief: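 Seed 500 exponentially growing Gen2.2 cells/well; add compounds by pin tool; incubate 48 h, 37 °C, 5% CO2; add CellTiter-Glo, 15 min RT; read luminescence. % activity vs DMSO (100%) and bortezomib (0%).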

[6] = High-throughput drug toxicity screening in the BPDCN cell line Cal-1 (AID 1224825); conditions: Cal-1 BPDCN cell viability, qHTS; at 45.8 µM (top of the series) unless noted
Method in brief: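 Exponentially growing Cal-1 cells, 500 per well in phenol red-free RPMI with 10% FBS, were exposed to compounds for 48 h at 37 °C, 5% CO2. Viability was read by CellTiter-Glo luminescence and normalised to DMSO (100%) and 9.2 uM bortezomib (0%).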

[7] = qHTS assay for measurement of the activity of small molecule inhibitors on Zika virus induced Caspase-3 activity in human iPSC derived neural progenitor cells (hNPCs) (AID 1224857; active means well fitted curve in the direction sought with a large enough effect; an effect the other way counts as inactive or inconclusive; further: nearly all actives have a fitted effect of over 65% in size; further: potency means the concentration at half of the fitted maximal effect)
Method in brief: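 Pretreat hNPCs with compound 1 h; infect ZIKV 2 FFU/cell; 6 h 37 C, 5% CO2; Caspase-Glo 3/7, 30 min RT; luminescence; normalize to no-virus and virus-only wells.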

[8] = qHTS assay for measurement of the activity of small molecule inhibitors on Zika virus induced Caspase-3 activity in human astrocytoma cells (AID 1224859; active means well fitted curve in the direction sought with a large enough effect; an effect the other way counts as inactive or inconclusive;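 further: plate controls were ZIKV-infected untreated cells for no effect and uninfected cells for full effect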)
Method in brief: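 Human SNB-19 astrocytoma cells in RPMI 1640 with 10% FBS receive compound one hour ahead of Zika virus at 2 FFU/cell. After 6 h infection, caspase-3/7 activity is detected by Caspase-Glo luminescence.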

[9] = P-glycoprotein substrates identified in KB-8-5-11 adenocarcinoma cell line, qHTS therapeutic library screen (AID 1346987; active means well fitted curve in the direction sought with a large enough effect; an effect the other way counts as inactive or inconclusive; further: nearly all actives have a fitted effect of over 65% in size; further: potency means the concentration at half of the fitted maximal effect)
Method in brief: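 P-gp-mediated resistance screen: KB-8-5-11 cells treated 72 h with compounds in dose-response. CellTiter-Glo viability.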

[10] = qHTS Screen of the MIPE 4.0 Collection Against Ewings Sarcoma (RDES) (AID 1259252; active means well fitted curve in the direction sought with a large enough effect; an effect the other way counts as inactive or inconclusive; further: nearly all actives have a fitted effect of over 35% in size; further: potency means the concentration at half of the fitted maximal effect)
Method in brief: (§2)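 Compound titrations go onto adherent log-phase cells 4 h after seeding, incubate 48 h at 37C, then CellTiter-Glo luminescence reports viability relative to DMSO and cell-free controls.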

[11] = qHTS Screen of the MIPE 4.0 Collection Against Ewings Sarcoma (TC71) (AID 1259253; active means well fitted curve in the direction sought with a large enough effect; an effect the other way counts as inactive or inconclusive; further: nearly all actives have a fitted effect of over 40% in size; further: potency means the concentration at half of the fitted maximal effect)
Method in brief: as §2

[12] = qHTS Screen of the MIPE 4.0 Collection Against Ewings Sarcoma (EW8) (AID 1259255; active means well fitted curve in the direction sought with a large enough effect; an effect the other way counts as inactive or inconclusive; further: nearly all actives have a fitted effect of over 35% in size; further: potency means the concentration at half of the fitted maximal effect;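 on viability: 100% = DMSO-treated cells and 0% = medium-only wells without cells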)
Method in brief: as §2

[13] = qHTS Screen of the MIPE 4.0 Collection Against Ewings Sarcoma (TC32) (AID 1259256; active means well fitted curve in the direction sought with a large enough effect; an effect the other way counts as inactive or inconclusive; further: nearly all actives have a fitted effect of over 45% in size; further: potency means the concentration at half of the fitted maximal effect)
Method in brief: as §2

SMILES	parasite growth, % of DMSO control [1] [%]	parasite growth remaining, % of DMSO control (lower = more inhibition) [2] [%]	parasite growth, % of control (lower = inhibition) [3] [%]	growth, % of control [4] [%]	cell viability, % of control (lower = more cytotoxic) [5] [%]	viability (% of control) [6] [%]	Potency [7]	Potency [8]	Potency [9]	Potency [10]	Potency [11]	Potency [12]	Potency [13]
Cc1c[nH]c(C=C2C(=O)Nc3ccccc32)c1CCC(=O)O	24.1	38.5	29.1	37.7	45	55.9	inactive	inactive	–	–	–	–	–
O=C1NC(=O)C(=Cc2ccc3c(c2)OC(F)(F)O3)S1	86.7	95.4	126	–	54.2	83	inactive	inactive	inactive	–	–	–	–
c1cc(-c2sc(-c3ccncc3)c(-c3ccncc3)c2-c2ccncc2)ccn1	8.84	81.7	19.1	3.72	64.5	79.1	inactive	inactive	inactive	–	–	–	–
CCc1ccc(C=C2SC(=S)NC2=O)cc1	77.1	93.8	115	87.9	159	83.2	20.9 µM (active)	–	inactive	inactive	inactive	inactive	inactive
O=C1c2ccccc2-[n+]2ccc3c([nH]c4ccccc43)c21	16.3	7.19	16.6	4.72	5.04	3.57	1.05 µM (active)	–	3.32 µM (active)	1.05 µM (active)	0.935 µM (active)	1.18 µM (active)	0.743 µM (active)
CO[C@H]1C[C@@H]2CC[C@@H](C)[C@@](O)(O2)C(=O)C(=O)N2CCCC[C@@H]2C(=O)O[C@H]([C@H](C)C[C@@H]2CC[C@H](OC(=O)C(C)(CO)CO)[C@H](OC)C2)CC(=O)[C@H](C)C=C(C)[C@@H](O)[C@@H](OC)C(=O)[C@H](C)C[C@H](C)C=CC=CC=C1C	–	6.2	9.78	3.93	6.71	3.11	inactive	inactive	–	–	–	–	–
CCn1c(C(=O)N(C2CC2)C2CC2)cc2c3c(ncn3C)c(Nc3cc(C)n(C)n3)nc21	9.81	12.4	23.5	11.5	144	90.8	inactive	inactive	inactive	–	–	–	–
COC(=O)C1=CO[C@@H](O)[C@@H]2C(CO)=CC[C@@H]12	83	85.9	98.4	91	17.3	16.7	–	inactive	inactive	–	–	inactive	–
C[N+](C)(C)CC(=O)O	–	96.1	93.5	85.2	178	114	–	inactive	–	inactive	inactive	inactive	inactive
N#CC(=C(N)Sc1ccccc1N)C(C#N)=C(N)Sc1ccccc1N	4.41	12.1	10.6	–	16.6	12.1	–	inactive	–	–	–	–	–
O=c1cc(-c2ccccc2)oc2cc(O)c(O)c(O)c12	–	24.2	28.3	6.52	151	91.7	–	inactive	inactive	20.9 µM (active)	23.5 µM (active)	–	–
CC(=NNC(=S)N1CCC1)c1ccccn1	–	–	10.5	6.19	91.1	9.75	16.6 µM (active)	–	–	–	0.0053 µM (active)	–	–
CC[C@]1(O)C[C@@H]2CN(CCc3c([nH]c4ccccc34)[C@@](C(=O)OC)(c3cc4c(cc3OC)N(C=O)[C@@H]3C45CCN4CC=C[C@](CC)([C@H]45)[C@@H](OC(C)=O)[C@]3(O)C(=O)OC)C2)C1 (stereo not given in full)	5.87	10.2	16.2	–	15	51.8	–	inactive	inactive	16.6 µM (active)	20.9 µM (active)	–	inactive
